# Assay results from PubChem BioAssay (NCATS).
# Records with an inconclusive call do not appear. Values without a mark were called inactive. Active and inactive are the calls of the source. The call rests on the fitted dose curve; in most records, active means well fitted inhibition curve with a large enough effect; inconclusive means small, poorly fitted or top-dose-only effect; inactive means flat fitted curve, though single readings scatter. Where a SMILES comes first, the peptide text is derived from it. [ ]: non-standard residue; d: D form. The star is where a group is joined. Benzoyl(4-tBu) = CC(C)(C)c1ccc(C(=O)*)cc1; Lys(Et2) = CCN(CC)CCCC[C@H](N)C(=O)O
# Biological target: Phospholipid hydroperoxide glutathione peroxidase GPX4 (Homo sapiens) (UniProt P36969)
# Sequence (P36969 whole entry, looked up): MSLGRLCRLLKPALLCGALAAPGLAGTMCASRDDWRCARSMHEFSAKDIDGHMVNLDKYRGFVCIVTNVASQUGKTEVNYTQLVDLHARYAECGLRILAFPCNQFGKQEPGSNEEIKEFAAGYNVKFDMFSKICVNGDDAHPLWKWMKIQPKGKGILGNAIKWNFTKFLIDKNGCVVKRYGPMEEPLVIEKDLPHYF
# Test: Primary qHTS Assay for Inhibitors of Recombinant Selenoprotein Glutathione Peroxidase 4 (GPX4) (AID 1845192); further: nearly all actives have a fitted effect of over 65% in size
# Conditions: recombinant GPX4, GR-coupled NADPH fluorescence, 15 min; series mostly up to 50 µM; activity change, negative = inhibition: at the top concentration
# Description: Assay Provider: Elias S.J. Arner MD PhD.
# Department of Medical Biochemistry and Biophysics
# Karolinska Institutet, Solna, Stockholm, Sweden
# Selenoprotein glutathione peroxidases (GPX), like the ubiquitously expressed GPX1 and the ferroptosis modulator GPX4, enact their antioxidant activities by reducing hydroperoxides using glutathione. […] GPX1 and GPX4 inhibitors have thus shown promise as anti-cancer agents. Existing inhibitors are often promiscuous, or modulate GPX activity only indirectly, so novel direct inhibitors identified through screening against GPX1 and GPX4 could be valuable. Here, we developed optimized glutathione reductase (GR)-coupled GPX assays for the biochemical high-throughput screen (HTS) of almost 12,000 compounds with known mechanisms of action. Initial hits were triaged using a GR counter-screen, assessed for isoform specificity using a separate GPX2 assay, and were assessed for general selenocysteine-targeting activity using a thioredoxin reductase (TXNRD1) assay. With this suite of assays, we identified novel GPX1/GPX2- and GPX4-specific inhibitors and can here present a validated pipeline for future discovery research for selenoprotein-targeting agents.
# SEQUENCE No. (e.g., 1, 2, 3, etc.); […] (e.g., Cells, Incubation, Reagent, etc.); VALUE; DESCRIPTION.
# 1; Reagent 1; 3 uL; 333.33 nM GPx4 enzyme or no enzyme control in 1536-well, black, solid Greiner assay plate.
# 2; Compound; 25 nL; Kalypsis pin tool (Wako USA) equipped with a 1536-well pin head.
# 3; Incubation; 30 min; room temperature.
# 4; Reagent 2; 1 uL; 500 nM GR, 5 mM GSH, 2.5 mM NADPH solution
# 5; Reagent 3; 1 uL; 2.5 mM CHP in 50% EtOH.
# 6; Detection; Fluorescence; ViewLux microplate reader, excitation 340 nm and emission 450 nm.
# 7; Incubation; 15 min; room temperature.
# 8; Detection; Fluorescence; ViewLux microplate reader, excitation 340 nm and emission 450 nm.
# NOTES (numbers refer to Sequence numbers above)
# 1. 3 µL of 333.33 nM GPX4 and 0.016% BSA in assay buffer (50 mM Tris-HCl, 2 mM EDTA (pH 7.5), 150 mM NaCl) was added to columns 3-48 of 1536-well plates using a BioRAPTR Flying Reagent Dispenser (Let's Go Robotics (LGR), Carlsbad, CA). A no-enzyme control (0.01% BSA in TES assay buffer) was added to columns 1-2.
# 2. 25 nL, library and DMSO controls were added to each well with a pin tool (Kalypsys).
# 3. The assay plates were incubated for 30 minutes at room temperature.
# 4. 1 µL of master mix (500 nM glutathione reductase (GR), 5 mM reduced glutathione (GSH), 2.5 mM NADPH in assay buffer) was added.
# 5. 1 µL of cumene hydroperoxide (CHP) ([2.5 mM] in 50% EtOH) was then added within 5 minutes to initiate the reaction. Final concentrations were: 200 nM GPX4, 1 mM GSH, 0.5 mM CHP, 0.5 mM NADPH, 100 nM GR, 0.01% BSA.
# 6. Initial fluorescence readout (t=0) at 340/450 nm was measured using a ViewLux multimodal detector (PerkinElmer, Waltham, MA).
# 8. Endpoint fluorescence readout (t=15) at 340/450 nm was measured 15 min after room temperature incubation.
# On the % scale 0 is the no-effect control and ±100 the full control effect.
SMILES,outcome,"activity change, negative = inhibition",Potency
CC1Cc2ccccc2N1C(=O)Cc1nc(N2CCOCC2)cc(=O)[nH]1 (stereo not given),inactive,–,–
CCn1c(=O)c(-c2ccc(-c3cncc(C)n3)cc2Cl)cc2cnc(NCCC3CCN(C)CC3)nc21,–,-3.33% [at 4.52 µM],–
CC(C)n1c(/C=C/[C@H](O)C[C@H](O)CC(=O)O)c(-c2ccc(F)cc2)c2ccccc21,inactive,–,–
C[C@@H](Oc1cc(C(=O)Nc2ccc(C(=O)N3CCN(C)CC3)cc2)nnc1N)c1c(Cl)ccc(F)c1Cl,–,-19.4%,–
Cc1ccc(-n2c(C)cc(-c3nnc4n3CCCCC4)c2C)cc1,–,1.92%,–
C=C1C(=O)O[C@@H]2[C@H]3C(C)=CC[C@@]34O[C@@]4(C)CC[C@@H]12,–,0.128%,–
O=C(/C=C/c1ccc(CN(CCO)CCc2c[nH]c3ccccc23)cc1)NO,–,-13.5%,–
O=C1OC(COc2ccccc2[N+](=O)[O-])CC1Cc1ccccc1 (stereo not given),–,-0.944%,–
CC(C)OC(=O)[C@H](C)N[P@](=O)(OC[C@H]1O[C@@H](n2ccc(=O)[nH]c2=O)[C@](C)(F)[C@@H]1O)Oc1ccccc1,–,4.76%,–
CC1(C(=O)O)CCC2(C)CCC3(C)C(=CC(=O)C4C5(C)CCC(OC6OC(C(=O)O)C(O)C(O)C6OC6OC(C(=O)O)C(O)C(O)C6O)C(C)(C)C5CCC43C)C2C1 (stereo not given),–,-16.2%,–
Nc1ncc(C(=O)NC2CN(C(=O)C3CC3)C2)c2ccc(-c3cccc(F)c3)nc12,–,-15.5%,–
CCN(CC)C(=O)Cc1csc(NS(=O)(=O)c2cccc(Cl)c2C)n1,–,-0.667%,–
NCC(=O)Nc1cncc(-c2nn3c(=O)cc(N4CCNCC4)nc3s2)c1,–,3.53%,–
C=CC(=O)Nc1cc(N2CCN(CC)CC2)ccc1Nc1cc(N(C)C(=O)Nc2c(Cl)c(OC)cc(OC)c2Cl)ncn1,–,0.534%,–
C[C@H](NC(=O)[C@H]1NCC[C@@H]1O)c1ccc(-c2noc(CCC3CCCC3)n2)cc1,inactive,–,–
O=C(Nc1nccs1)C(c1cc(F)ccc1O)N1Cc2ccccc2C1=O (stereo not given),–,-16.3%,–
CC(=O)[C@]1(N)Cc2c(O)c3c(c(O)c2[C@@H](O[C@H]2C[C@H](O)[C@H](O)CO2)C1)C(=O)c1ccccc1C3=O,–,3.56%,–
O=C1CC(c2c[nH]c3ccc(F)cc23)C(=O)N1 (stereo not given),inactive,–,–
CCN(CC)CCCC[C@H](NC(=O)[C@H](CC(C)C)NC(=O)[C@H](C)NC(=O)[C@H](Cc1ccccc1)NC(=O)c1ccc(C(C)(C)C)cc1)C(=O)N[C@@H](CO)C(=O)OC ({Benzoyl(4-tBu)}-FAL[Lys(Et2)]S-OMe),–,-26.4%,–
NC(CC1c2ccccc2Oc2ccccc21)(C(=O)O)C1CC1C(=O)O (stereo not given),inactive,–,–

SMILES,outcome,"activity change, negative = inhibition",Potency
COc1cc(-c2cn(C)c(=O)c3cnccc23)c(OC)cc1CN(C)C,–,-2.8%,–
CN(C)C/C=C/C(=O)Nc1ccc(C(=O)N2CCC[C@@H](Nc3ncc(Cl)c(-c4c[nH]c5ccccc45)n3)C2)cc1,–,-10.7%,–
CN(C)C/C=C/C(=O)Nc1cc2c(Nc3ccc(F)c(Cl)c3)ncnc2cc1O[C@H]1CCOC1,–,–,inactive
Cc1c(CN2CCN(C(=O)[C@H](C)O)CC2)sc2c(N3CCOCC3)nc(-c3cnc(N)nc3)nc12,–,-15.4%,–
O=C(/C=C\n1cnc(-c2cc(C(F)(F)F)cc(C(F)(F)F)c2)n1)NNc1cnccn1,–,-6.9%,–
CN(Cc1ccccc1)C(=O)c1ccc(S(=O)(=O)Nc2ccccc2)cc1,–,-6.13%,–
COc1ccc(Cl)cc1-c1cc(=O)[nH]c(=S)n1CC(N)=O,–,4.89%,–
O=C1NC(=O)[C@@H](c2cn3c4c(cccc24)CCC3)[C@@H]1c1c[nH]c2ccccc12,–,-10.9%,–
CC(C)(C)c1[nH]cnc1/C=c1\[nH]c(=O)/c(=C/c2ccccc2)[nH]c1=O,–,2.04%,–
COc1cc([C@@H]2c3cc4c(cc3[C@@H](O[C@@H]3O[C@@H]5CO[C@@H](c6cccs6)O[C@H]5[C@H](O)[C@H]3O)[C@H]3COC(=O)[C@H]23)OCO4)cc(OC)c1O,–,-0.821%,–
COC1=C2C[C@H](C)C[C@H](OC)[C@H](O)[C@@H](C)/C=C(/C)[C@H](OC(N)=O)[C@@H](OC)/C=C\C=C(\C)C(=O)NC(=CC1=O)C2=O,–,-54.4%,–
CC1(C)S[C@H]2[C@H](NC(=O)[C@@H](N)c3ccc(O)cc3)C(=O)N2[C@H]1C(=O)O,–,–,inactive
C[C@@]12C(=O)OC(=O)[C@]1(C)[C@H]1CC[C@@H]2O1,–,-1.11%,–
COc1cc(-c2cn(C)c(=O)c3cnccc23)cc(OC)c1CN(C)C,–,-15.2%,–
O=C(/C=C/c1ccc(/C=C/C(=O)Nc2ccc(C3=NCCN3)cc2)cc1)Nc1ccc(C2=NCCN2)cc1,–,-10.1% [at 4.52 µM],–
CC(=O)N[C@H]1CSSC[C@@H](C(N)=O)NC(=O)[C@H](C(C)C)NC(=O)[C@H](C)NC(=O)[C@H](Cc2cnc[nH]2)NC1=O,–,-0.377%,–
CC1=C2[N-][C@H]([C@H](CC(N)=O)[C@@]2(C)CCC(=O)NC[C@@H](C)OP(=O)([O-])O[C@H]2[C@@H](O)[C@@H](n3cnc4cc(C)c(C)cc43)O[C@@H]2CO)[C@]2(C)N=C(C(C)=C3N=C(C=C4N=C1[C@@H](CCC(N)=O)C4(C)C)[C@@H](CCC(N)=O)[C@]3(C)CC(N)=O)[C@@H](CCC(N)=O)[C@]2(C)CC(N)=O.O.[Co+2],inactive,–,–
CCS(=O)(=O)c1ccc2oc(-c3ccc4ccccc4c3)nc2c1,inactive,–,–
C=CC(=O)N1CCC(CNc2ncnc(N)c2-c2ccc(Oc3ccccc3)cc2)CC1,–,0.53%,–
Nc1cccc2c1CN([C@H]1CCC(=O)NC1=O)C2=O,–,1.12%,–
